Hit rate of the full screen: of about 52,000 compounds, about 1,700 (3.3%) were called active. Cut-off read from the data, not from the text of the source: active = survival mostly below about 52% (no sharp cut-off); inactive = mostly above about 56%. This excerpt belongs to a sample that is enriched for actives.

The test system of the test is Wild type. Description: growth inhibition of S. aureus wild type versus tarO mutant, primary screen, teichoic acid synthesis inhibitors, RN4220, OD600 (AID 463173). To be noted: S. aureus RN4220 wild type/DeltatarO growth, OD600, 18 h, stronger effect = lower value, screened at 18.75 µg/mL (by protocol).
As to `Fc1ccc(NCc2nnc3n2CCCCC3)cc1Cl`, the survival is 66% (inactive).

Consider `CCOC(=O)Cn1nc(N2CCN(c3ccc(F)cc3)CC2)ccc1=O`, for which the survival is 73% (inactive).

Turning to `Cc1cccc(Cn2c(CNC(=O)c3ccccc3)nc3ccccc32)c1`, the survival is 84% (inactive).

Consider `CCOc1ccc(-c2nnc(SCC(=O)NCCc3ccccc3)nc2-c2ccc(OCC)cc2)cc1`, for which the survival is 73% (inactive).

Turning to `CCOc1ccccc1NC(=O)c1ccc(F)c(S(=O)(=O)NCc2ccc3c(c2)OCO3)c1`, the survival was 63% (inactive).

Take `CCOc1ccc(C(=O)NCCSc2c(C)[nH]c3ccccc23)cc1OCC`: the survival is 86% (inactive).

On to `O=C(Nc1ccccc1)N(Cc1c[nH]c2ccccc12)C1CCCCCC1`, for which the survival is 48% (inactive).

Take `Cc1ccc2c(CNC3CCCC3)c(C(=O)O)n(Cc3ccc(F)cc3)c2c1`: the survival was 111% (inactive).

For the molecule `COc1ccc(-n2c(-c3ccc(C)cc3)cc3c2CC(C)(C)CC3=O)c(OC)c1`, the survival was 96% (inactive).

Take `COc1cc2ccccc2cc1C(=O)Nc1ccc2oc(-c3cccc(C)c3)nc2c1`: the survival is 6% (active).

For the molecule `Cn1c(-c2ccccc2)cnc1NCc1ccccc1O`, the survival was 60% (inactive).

Turning to `O=C(COCc1cc(-c2ccco2)on1)Nc1cccc(O)c1`, the survival was 73% (inactive).

In the case of `CCOC(=O)c1c(C)[nH]c(C)c1S(=O)(=O)NCC(=O)Nc1cc(Cl)ccc1OC`, the survival is -6% (active).

Turning to `Cc1ccc(-n2ncc3c(Nc4ccc5c(c4)OCCO5)ncnc32)cc1C`, the survival was 100% (inactive).

As for `COc1cccc(Cn2c(=O)cc(C)c3c(C)nn(C)c32)c1`, the survival is 85% (inactive).

On to `COc1cc2c(-c3ccccc3O)nc3c(c(C)nn3-c3ccccc3)c2cc1OC`, for which the survival was 63% (inactive).

With `CCCS(=O)(=O)NCCc1sc2nc(-c3ccc(Cl)cc3)nn2c1C`, the survival is 81% (inactive).

Regarding `CCC(=O)N1CCc2cc(S(=O)(=O)CCC(=O)N3CCN(c4cccc(C)c4)C(C)C3)ccc21` (stereo not given), the survival was 83% (inactive).

In the case of `COc1ccccc1C(=O)Nc1ccc2oc(-c3cccc(Cl)c3Cl)nc2c1`, the survival is 100% (inactive).

As to `Cc1ccc(OCCn2cc(C(=O)C3CCCCC3)c3ccccc32)cc1`, the survival is 1% (active).

`COc1ccc(C(=O)c2c(N)c(C(=O)Nc3cccc(OC)c3)c3ccccn23)cc1`: the survival was 95% (inactive).

As to `COc1ccc(-n2nnc(-c3nc(-c4cccs4)no3)c2N)cc1OC`, the survival was 100% (inactive).

On to `CCOC(=O)c1ccccc1NC(=O)c1ccco1`, for which the survival was 121% (inactive).

On to `CCCN(CCC)CC(O)Cn1cc(/C=C/C(=O)c2ccc(OC)cc2)c2ccccc21` (stereo not given), for which the survival is 1% (active).

For `Cc1ccc(C)c(N2CCN(C(=O)Cn3ncc4c(=O)oc5ccccc5c43)CC2)c1`, the survival is 71% (inactive).

On to `Cc1cccc(NC(c2cccc(Cl)c2)c2ccc3cccnc3c2O)n1` (stereo not given), for which the survival was 4% (active).

As for `Cc1ccc(C(C)C)c(OCC(=O)Nc2ccc(-c3nc4ncccc4o3)cc2C)c1`, the survival is 69% (inactive).

In the case of `COc1ccc(CCNc2nc(-c3ccccc3OC)cc(C(F)(F)F)n2)cc1OC`, the survival is -8% (active).

Turning to `CCOc1ccccc1CNC(=O)c1cc2oc3ccccc3c2n1CC`, the survival was 2% (active).

As for `O=C(Cn1cnc(S(=O)(=O)N2CCCC2)c1)Nc1ccc(OC(F)(F)F)cc1`, the survival was 84% (inactive).

For `O=C(CN1CCC(n2cnc3cc(F)ccc32)CC1)Nc1ccccc1Br`, the survival is 108% (inactive).

For the molecule `COc1ccc(CCC(=O)NC2CC(=O)N(c3ccc(OC)cc3)C2)cc1` (stereo not given), the survival was 79% (inactive).

Regarding `COc1cccc(-c2csc(-c3c(N)c(C(=O)c4ccccc4)n4ccccc34)n2)c1`, the survival was 72% (inactive).

For the molecule `C=CCc1ccccc1OCCSc1nc(-c2ccccc2F)nc2cc(=O)[nH]n12`, the survival is 80% (inactive).

Consider `Cc1oc(-c2cccc(Cl)c2)nc1CSCC(=O)NCc1ccccc1Cl`, for which the survival is -1% (active).

Turning to `CCn1c2c(c(=O)n3ncc(C(=O)Nc4ccc(C(=O)OC)cc4)c13)CN(Cc1ccc(OC)cc1)CC2`, the survival is 55% (inactive).

`Cc1c(NC=O)c(=O)n(-c2ccccc2)n1C`: the survival was 107% (inactive).

On to `CC(C)CN(CCCNC(=O)c1cc(=O)[nH]c2ccc(S(=O)(=O)N3CCCCCC3)cc12)CC(C)C`, for which the survival was 68% (inactive).

`COc1cc(OC)c(Nc2c3c(nc4nc(-c5cccs5)nn24)CCCC3)cc1Cl`: the survival is 85% (inactive).

In the case of `COc1ccc(C2C=C(c3ccc(Br)cc3)Nc3nnnn32)c(OC)c1` (stereo not given), the survival is 66% (inactive).

As for `Cc1cccc(C)c1-n1ncc(C(=O)NCCN2CCN(C)CC2)c1C1CCN(C(=O)OC(C)(C)C)CC1`, the survival was 0% (active).

`COC(=O)c1scc(-c2ccc(C)cc2)c1S(=O)(=O)N1CCN(c2ccccc2)CC1`: the survival is 64% (inactive).

As to `Cc1ccc2oc(-c3cc(NC(=O)/C=C/c4ccco4)ccc3Cl)nc2c1`, the survival is 25% (inactive).

With `O=S(=O)(c1ccc(Br)cc1)N1CCn2cccc2C1c1ccc(Br)cc1` (stereo not given), the survival is 65% (inactive).

With `COc1ccc(N2CCN(C(=O)CSc3n[nH]c(-c4ccccc4)n3)CC2)cc1`, the survival was 72% (inactive).

On to `CCCCOc1nnc(-c2ccc(OCC)cc2)c2ccccc12`, for which the survival was -1% (active).

For `Cn1c(=O)n(C)c2cc(N3CCOCC3)c(NC(=O)c3ccc(C(C)(C)C)cc3)cc21`, the survival was 75% (inactive).

Regarding `N#C/C(=C/c1ccc(O)cc1)c1nc(-c2ccc(-c3ccccc3)cc2)cs1`, the survival is 0% (active).

Consider `COc1ccc(Cc2nc3ccccc3n2Cc2ccccc2F)cc1`, for which the survival was 23% (active).

On to `CCC(Sc1ncnc2sc3c(c12)CCCC3)C(=O)OC(C)C` (stereo not given), for which the survival is -2% (active).

As to `COc1ccccc1CNc1nc2ccccc2c2nc(-c3cccnc3)nn12`, the survival was 67% (inactive).

Regarding `CC1=C(C(=O)OCC2CCCCC2)C(c2ccc(Cl)cc2Cl)CC(=O)N1` (stereo not given), the survival was 82% (inactive).

Regarding `C#CCNc1c2c(nc3nnnn13)CCCC2`, the survival is 104% (inactive).

Turning to `Cc1cn2c(=O)cc(COC(=O)c3cccc(NC(=O)c4ccccc4C)c3)nc2s1`, the survival is 71% (inactive).

With `CCC(Sc1ncnc2sc3c(c12)CCCC3)C(=O)OCC(C)C` (stereo not given), the survival is -3% (active).

Consider `Cc1ccc2oc(=O)n(CCCOc3ccccc3Cl)c2c1`, for which the survival was -10% (active).

With `Cc1ccc(Cn2cc(S(=O)(=O)c3cccc(Cl)c3)c(=O)c3cc(F)c(N4CCOCC4)cc32)cc1`, the survival was 87% (inactive).

`COc1ccc(CC(=O)NCCc2csc(-c3cccc(C)c3)n2)cc1`: the survival was 74% (inactive).

Take `CCc1ccc(CNC(=O)c2ccc3c(c2)nc2n3CCOC2)cc1`: the survival was 111% (inactive).

In the case of `CC(C)CN(CC(C)C)CC(O)Cn1cc(/C=C/C(=O)c2ccccc2)c2ccccc21` (stereo not given), the survival is 40% (inactive).

On to `C=CCN1C(=O)C(C)(C)N(C(C)=O)c2ccccc21`, for which the survival is 121% (inactive).

In the case of `CCOc1cccc(CC(=O)N2CCc3c([nH]c4ccccc34)C2c2ccc(C)cc2)c1OCC` (stereo not given), the survival was 83% (inactive).

For the molecule `Cc1cn(C)c(CC(=O)NCc2ccc(Cl)cc2)c1C(=O)O`, the survival is 66% (inactive).

Consider `COc1ccc(-n2cc(C(=O)N(C)c3cc(C)ccc3OC)c3ccccc3c2=O)cc1`, for which the survival was 114% (inactive).

As for `Oc1c(C(c2ccccc2)N2CCCC2)sc2nc(-c3ccco3)nn12` (stereo not given), the survival was -3% (active).

For `Cc1ccc(-c2cc3c(n2-c2ccc(C)cc2)CC(C)(C)CC3=O)cc1`, the survival is 69% (inactive).

As for `CCOc1cccc2cc(-c3nc4sc5c(c4c(=O)[nH]3)CCC(C)C5)c(=O)oc12` (stereo not given), the survival is 119% (inactive).

With `O=C(Cn1c(SCc2ccc(F)cc2)nc2cccnc21)Nc1ccccc1F`, the survival is 75% (inactive).

With `CCOc1nc(-c2ccccc2)ccc1-c1noc(-c2ccc(C)cc2)n1`, the survival was 109% (inactive).

Turning to `O=C(Cn1nc(-c2ccccc2)c2c(c1=O)CCCC2)Nc1ccc(F)c(Cl)c1`, the survival is 44% (inactive).

In the case of `CC(C)N(Cc1ccccc1)C(=O)Cn1ncc2c3ccccc3n(Cc3ccccc3)c2c1=O`, the survival was 96% (inactive).

`Cn1cc(-c2cc3n(n2)CCC(=O)N3CCCC(=O)Nc2ccccc2F)c2ccccc21`: the survival was 159% (inactive).

As for `COCCn1c(CNC(=O)c2ccccc2C)nc2cccnc21`, the survival was 69% (inactive).

As for `CCc1ccccc1NC(=O)Cn1nc(C(F)(F)F)c2c1CCC2`, the survival is 74% (inactive).

As for `Cc1ccc(Nc2c(-c3ccccn3)nc3ccc(Br)cn23)cc1`, the survival is 60% (inactive).

For `Cc1ccc(-n2nc(C(=O)N3CCN(c4cc(C)ccc4C)CC3)c3c4ccccc4n(C)c3c2=O)cc1`, the survival was 79% (inactive).

For the molecule `COCCCNC(=O)CSc1nc2cc3c(cc2c(=O)n1CCCCCC(=O)NCc1ccc(OC)cc1)OCO3`, the survival was 1% (active).

With `Cc1cccc(C2C=C(c3ccc(C)c(C)c3)Nc3nnnn32)c1` (stereo not given), the survival is 1% (active).

As for `CCn1c(SCC(=O)Nc2ccccc2C(=O)OC)nc2ccsc2c1=O`, the survival was 83% (inactive).

As for `CCCSc1nc2c([nH]c3ccccc32)c(=O)n1C`, the survival is 87% (inactive).

Turning to `CCOc1ccccc1NC(=O)CN1C=NS(=O)(=O)c2ccccc21`, the survival was 59% (inactive).

Take `O=C(CSc1c2c(nc3ccc(Cl)cc13)CCCC2)N1CCN(c2ccc(Cl)cc2)CC1`: the survival is 53% (inactive).

Take `Cc1c(C(=O)NCc2ccccc2Br)oc2c1-c1[nH]ncc1CC2`: the survival was 82% (inactive).

`CCc1nnc(SCc2ccc(F)cc2Cl)c2cc3sc(C)cc3n12`: the survival is 96% (inactive).

Turning to `Cc1cccc(NC(=O)CSc2nc3ccccc3nc2N2CCC(C)CC2)c1`, the survival was -9% (active).

On to `Oc1ccc(Nc2nc3ccccc3n3cnnc23)cc1`, for which the survival was 78% (inactive).

Regarding `COc1ccc(C(=O)NCc2nnc(SCC(=O)Nc3ccccc3)n2-c2ccc(F)cc2)cc1`, the survival is 78% (inactive).

Turning to `O=C(NCc1ccco1)c1ccc(COCC(F)(F)C(F)F)cc1`, the survival is 98% (inactive).

Consider `CCc1ccc(Nc2ncnc3sc4c(c23)CCCC4)cc1`, for which the survival was 68% (inactive).

Turning to `COc1ccc(C2C(C(=O)Nc3ccc(C)cc3C)=C(C)Nc3nc4ccccc4n32)c(OC)c1` (stereo not given), the survival is 65% (inactive).

Turning to `CCNS(=O)(=O)c1ccc(S(=O)(=O)N(Cc2ccccn2)C2CCCCC2)cc1`, the survival was 107% (inactive).

As to `Cc1ccc(NC(=O)CCCn2nc(C)c3c(C)n(-c4ccccc4)nc3c2=O)c(Cl)c1`, the survival is 113% (inactive).

On to `CCC(C(=O)NCc1ccccc1Cl)n1c(=O)c2cccn2c2ccccc21` (stereo not given), for which the survival is 76% (inactive).

In the case of `Cc1ccc(Nc2c(-c3ccsc3)nc3c(C)cccn23)cc1`, the survival is -3% (active).

As to `CCCCC(=O)Nc1ccc(OCc2cc(=O)n3c(C)csc3n2)cc1`, the survival is 87% (inactive).

The values above are taken from PubChem BioAssay AID463173 (ICCB-Longwood Screening Facility, Harvard Medical School, 2010).
